A short description of assay [1]: NCI Yeast Anticancer Drug Screen. Data for the rad50 strain (AID 155).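 Further: 0% = growth of vehicle-only cultures of the same strain.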 Conditions: S. cerevisiae rad50 strain growth inhibition; at 50.0 µM; hits give high values. In a few lines: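 Vehicle-treated cultures provide the reference for the growth inhibition reported for compound-exposed, repair-deficient yeast.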
A short description of assay [2]: NCI Yeast Anticancer Drug Screen. Data for the mec2-1 strain (AID 157). Conditions: S. cerevisiae mec2-1 strain, at 50.0 µM, hits give high values. In a few lines: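 Compounds were applied to mec2-1 yeast cells. Their growth was then compared with that of vehicle-treated cultures to give growth inhibition.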
Assay [3] is described as follows: NCI Yeast Anticancer Drug Screen. Data for the sgs1 mgt1 strain (AID 161).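 Further: 0% = growth of cultures given vehicle only.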 Conditions: S. cerevisiae sgs1 mgt1 strain, at 50.0 µM, hits give high values. In a few lines:
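Compounds are added to genetically altered yeast, and growth is compared with cultures given vehicle alone to give percent inhibition.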

Assay [4] is described as follows: NCI Yeast Anticancer Drug Screen. Data for the cln2 rad14 strain (AID 165).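 Further: 0% = growth equal to vehicle treated cultures.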 The following applies: S. cerevisiae cln2 rad14 strain, at 50.0 µM, hits give high values. In a few lines:
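Strain: cln2 rad14 yeast, altered in cell cycle control and DNA damage repair. Read-out: growth inhibition vs vehicle.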

The nature of assay [5]: NCI Yeast Anticancer Drug Screen. Data for the bub3 strain (AID 167). Conditions: S. cerevisiae bub3 mutant strain, at 50.0 µM, hits give high values. In a few lines: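 Mutant yeast screening strain plus compound; vehicle-treated cultures serve as the 0% inhibition reference.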
Assay [6] can be described thus: NCI Yeast Anticancer Drug Screen. Data for the mlh1 rad18 strain (AID 175). Conditions: S. cerevisiae mlh1 rad18 strain growth inhibition; at 50.0 µM; hits give high values. The gist of the method:
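A repair-deficient yeast strain is exposed to test compound, and growth is scored relative to vehicle-treated controls.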

Compounds without any hit were thinned out: in the full panel of roughly 79,000, 15% have a hit. A number with no mark means an inactive call. The source made the active and inactive calls. No stated cut-off is given here; in the data, active means growth inhibition above about 70%; inactive means the rest.

For `Cc1nc(Cc2n[nH]c(C)n2)n[nH]1`, the growth inhibition in assay [1] is 14.4%; in assay [2], -6.65%; in assay [3] it was 11.9%; in assay [4], 15.2%; in assay [5], 3.4%; in assay [6] it was 14.3%.

Consider `CC(=O)OCC1OC(n2cc(I)c(=O)[nH]c2=O)C(OC(C)=O)C(OC(C)=O)C1OC(C)=O` (stereo not drawn), for which the growth inhibition in assay [1] was -29.9%; in assay [2] it was -22.1%; in assay [3], -12.2%; in assay [4] it was -27.4%; in assay [5], -29.5%; in assay [6], -13.2%.

`CCOC(=O)c1ccc(N(C=O)CCC(OCC)OCC)cc1`: the growth inhibition in assay [1] is -2.25%; in assay [2], -5.75%; in assay [3] it was 4.35%; in assay [4], -49.4%; in assay [5], 17.9%; in assay [6], -0.3%.

On to `COc1cc(C2SCC(=O)N2c2ccc(-n3c(-c4ccccc4)nc4ccccc4c3=O)cc2)cc(OC)c1OC` (stereo not drawn), for which the growth inhibition in assay [1] is -17.3%; in assay [2], -8.85%; in assay [3], -4.4%; in assay [4] it was -7.8%; in assay [5] it was 8.05%; in assay [6], 4.5%.

Turning to `N#CCc1ccc(Nc2cc(=O)[nH]c(=O)[nH]2)cc1`, the growth inhibition is -7.5% in assay [1]; 1.5% in assay [2]; 3.65% in assay [3]; -35.1% in assay [4]; -7.5% in assay [5]; -7.55% in assay [6].

Turning to `CN(C)c1nc(Cl)nc2nc(Cl)[nH]c12`, the growth inhibition in assay [1] was -10.9%; in assay [2], 3.15%; in assay [3], 13.2%; in assay [4], 0.8%; in assay [5] it was -3.2%; in assay [6], 11.9%.

On to `Cc1ccc(NC2C=C(c3ccccc3)Oc3ccccc32)c(C)c1` (stereo not drawn), for which the growth inhibition in assay [1] is 20.1%; in assay [2] it was -3.7%; in assay [3], 20.9%; in assay [4] it was -3.25%; in assay [5] it was 14.1%; in assay [6] it was 8.45%.

Regarding `CCCCCCCCCCCCCCCCCCNC(=O)Nc1ccccc1`, the growth inhibition in assay [1] is 3.1%; in assay [2] it was 7.05%; in assay [3] it was -2.75%; in assay [4], -7.65%; in assay [5] it was -4.05%; in assay [6], 15.3%.

Turning to `CC1CN(C(=S)Nc2ccccc2)CCN1C(=S)Nc1ccccc1` (stereo not drawn), the growth inhibition is -9% in assay [1]; 8.7% in assay [2]; 6.3% in assay [3]; -42.9% in assay [4]; 0.5% in assay [5]; -7.6% in assay [6].

For `O=c1/c(=C/c2ccccc2O)sc2nc3ccccc3n12`, the growth inhibition is 9.65% in assay [1]; -42.2% in assay [2]; 18.9% in assay [3]; 15% in assay [4]; 10.4% in assay [5]; 20.9% in assay [6].

For `Cc1nccc2scc(S(=O)(=O)O)c12`, the growth inhibition is 22.6% in assay [1]; 10.5% in assay [2]; 12.1% in assay [3]; -12.8% in assay [4]; -13.7% in assay [5]; 22.7% in assay [6].

Turning to `O=[N+]([O-])c1ccc(N=Nc2c(O)[nH]c3ccc(Br)cc23)cc1`, the growth inhibition in assay [1] is 22.4%; in assay [2], -20.2%; in assay [3], 14.3%; in assay [4], 10.8%; in assay [5], -15.4%; in assay [6], 15.3%.

As to `CC(C)(c1ccc([N+](=O)[O-])cc1)c1ccc(N)c([N+](=O)[O-])c1`, the growth inhibition in assay [1] was 0.65%; in assay [2], -9.65%; in assay [3], -10.6%; in assay [4], 0.1%; in assay [5] it was -9.1%; in assay [6], -13.1%.

`CC1(C)Oc2ccc(NC(=O)CCC(N)C(=O)O)cc2O1` (stereo not drawn): the growth inhibition in assay [1] was -28.2%; in assay [2] it was -52.7%; in assay [3], -1%; in assay [4] it was 11.5%; in assay [5], 16.5%; in assay [6], -18.1%.

With `O=C(CCC(=O)Nc1ccc(Cl)c(Cl)c1)CC(=O)c1ccc(F)cc1`, the growth inhibition was -17.4% in assay [1]; -9.4% in assay [2]; 14.4% in assay [3]; 4.3% in assay [4]; 19.1% in assay [5]; -1.65% in assay [6].

As for `CC(=O)OC1CC2(C)OC(Cc3ccccc32)O1` (stereo not drawn), the growth inhibition in assay [1] was -37.2%; in assay [2], -3.05%; in assay [3], -58.6%; in assay [4], 4.4%; in assay [5] it was -23.1%; in assay [6], -43.5%.

With `CCCCCCCCCCCOc1ccc(Cl)cc1Cl`, the growth inhibition in assay [1] was 10.4%; in assay [2] it was 16.5%; in assay [3], 8.75%; in assay [4], -4.05%; in assay [5] it was 30.2%; in assay [6] it was 12.2%.

Consider `Nc1c(Br)cc(Br)cc1-c1cc(Br)cc(Br)c1N`, for which the growth inhibition was 3.65% in assay [1]; 17% in assay [2]; 10.4% in assay [3]; 5.3% in assay [4]; 13.4% in assay [5]; 24.4% in assay [6].

In the case of `CCN(CC)C(C)(C)C(=O)/C=C/c1ccc(OC)cc1`, the growth inhibition in assay [1] was -11.6%; in assay [2], -15.2%; in assay [3] it was -33.3%; in assay [4], 12.7%; in assay [5], 9.65%; in assay [6], -18.4%.

In the case of `CCCCOC(=O)C1(C(=O)OCCCC)CC1`, the growth inhibition in assay [1] was 14.8%; in assay [2] it was -7.6%; in assay [3], 1.3%; in assay [4] it was 1.6%; in assay [5], -3.75%; in assay [6] it was 3.55%.

Regarding `CCOC(=O)c1cc2c(nc1N)C(=O)CCC2`, the growth inhibition was -0.1% in assay [1]; 6.25% in assay [2]; 34.2% in assay [3]; 16.9% in assay [4]; 30.9% in assay [5]; -30.9% in assay [6].

Regarding `COc1ccc([N+](=O)[O-])cc1NS(=O)(=O)c1ccc(NC(C)=O)cc1`, the growth inhibition in assay [1] was 1.6%; in assay [2] it was 18.7%; in assay [3], -5.55%; in assay [4], -1.25%; in assay [5] it was 23.8%; in assay [6] it was -19%.

`OC1CCCC1c1ccccc1` (stereo not drawn): the growth inhibition was 6.4% in assay [1]; -24.4% in assay [2]; -11.9% in assay [3]; -7.55% in assay [4]; -3.7% in assay [5]; 4.45% in assay [6].

Take `O=C(Nc1ccc(N=C=S)cc1Cl)c1cc(Br)cc(Br)c1O`: the growth inhibition was 94.3% (active) in assay [1]; 96.7% (active) in assay [2]; 95.6% (active) in assay [3]; 97.1% (active) in assay [4]; 96.8% (active) in assay [5]; 94.7% (active) in assay [6].

`Cc1cccc(NC(=S)NC2CCCCC2)c1`: the growth inhibition is 2.75% in assay [1]; 11.7% in assay [2]; -3.1% in assay [3]; 12.7% in assay [4]; 7% in assay [5]; 9.4% in assay [6].

Turning to `CC1(C)C2CC3C(=CCC4C(=O)C5CC=C6C(CC7CC6C7(C)C)C5C(=O)C43)C1C2` (stereo not drawn), the growth inhibition in assay [1] is 23.6%; in assay [2] it was -6.1%; in assay [3] it was 14%; in assay [4], -20%; in assay [5] it was -5.2%; in assay [6] it was -1.65%.

As to `ClCCCOCc1ccccc1`, the growth inhibition is 8.2% in assay [1]; -13.2% in assay [2]; 3.65% in assay [3]; 16.4% in assay [4]; 11.9% in assay [5]; 6.3% in assay [6].

Regarding `O=C(/C=C\c1cccc2ccccc12)c1cccc2ccccc12`, the growth inhibition in assay [1] was 35.5%; in assay [2], 12.8%; in assay [3], 0.55%; in assay [4] it was -4.75%; in assay [5], 23.1%; in assay [6], 34.4%.

Regarding `S=C(Sc1nc2ccccc2s1)Sc1nc2ccccc2s1`, the growth inhibition in assay [1] was 72% (active); in assay [2], 91.1% (active); in assay [3], 95% (active); in assay [4], 85.5% (active); in assay [5] it was 97.5% (active); in assay [6], 90.7% (active).

For `C=CCCCCCCCCC(=O)N/N=C/c1ccc(NC(C)=O)cc1`, the growth inhibition in assay [1] is 10.2%; in assay [2] it was 6.55%; in assay [3], 7.1%; in assay [4], 3%; in assay [5], 11.8%; in assay [6] it was 7.1%.

Regarding `C(=N\c1nccs1)/c1ccc(/C=N/c2nccs2)cc1`, the growth inhibition in assay [1] was -5.2%; in assay [2], -5.2%; in assay [3], 1.6%; in assay [4] it was 9%; in assay [5], 12.1%; in assay [6] it was 7%.

For the compound `O=[N+]([O-])c1ccc2c(c1)Cc1cc(N(CBr)CBr)ccc1-2`, the growth inhibition in assay [1] is 6.35%; in assay [2] it was 5.8%; in assay [3], -1.4%; in assay [4], -21.7%; in assay [5], -7.55%; in assay [6], 18.9%.

For the compound `Oc1c(/N=N/C(=S)NCCCN2CCN(CCCNC(=S)/N=N/c3[nH]c4ccccc4c3O)CC2)[nH]c2ccccc12`, the growth inhibition in assay [1] was 22.8%; in assay [2], 6.45%; in assay [3], 20.6%; in assay [4], -2.7%; in assay [5] it was -17.8%; in assay [6], 14.9%.

As for `O=C(Nc1ccccc1[N+](=O)[O-])C(=O)Nc1ccccc1[N+](=O)[O-]`, the growth inhibition in assay [1] was -7.55%; in assay [2], 5.9%; in assay [3], -2.95%; in assay [4], -22.5%; in assay [5], -0.9%; in assay [6], -0.25%.

Take `NC(=O)c1cn(C2OC(CO)C(O)C2O)c2nc(N)nc(N)c2c1=O` (stereo not drawn): the growth inhibition in assay [1] was 19%; in assay [2], 19.4%; in assay [3], 14.3%; in assay [4], 3.9%; in assay [5] it was 23.1%; in assay [6] it was 45.1%.

With `Cc1ccc(NC(=O)C(c2ccccc2)c2ccccc2)cc1`, the growth inhibition in assay [1] is 0.15%; in assay [2], 19.4%; in assay [3] it was 3.8%; in assay [4], -2.55%; in assay [5], 20.2%; in assay [6], 6.75%.

As for `Cc1nc(C)c(CC#N)s1`, the growth inhibition is -9.25% in assay [1]; -10% in assay [2]; -1.75% in assay [3]; -15.1% in assay [4]; -2% in assay [5]; 13.7% in assay [6].

`COC(=O)[C@@H]1[C@H]2C[C@@H]3c4[nH]c5ccccc5c4CCN3C[C@@H]2CC[C@@H]1O`: the growth inhibition in assay [1] is 1.5%; in assay [2] it was -9.55%; in assay [3] it was 13.9%; in assay [4], 2.15%; in assay [5] it was 5.45%; in assay [6], 1.25%.

For the origin of these results see PubChem BioAssay (NCI).
